# High-throughput results deposited in PubChem by several laboratories.
# EBI2 block – antagonists of human EBI2 receptor; P32249; EBI2 beta-arrestin recruitment, luminescence, 7a,25-OHC stimulated; inhibition, % at 5 µM; hit rate 0.81% among 360,000; AID 651636; in the data active = inhibition above about 38%;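 note: enzyme fragment complementation signal reports receptor beta-arrestin coupling in cells; 0% = agonist plus DMSO wells and 100% = wells without agonist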
# Target sequence (P32249 whole entry, looked up, the tested form may be a part): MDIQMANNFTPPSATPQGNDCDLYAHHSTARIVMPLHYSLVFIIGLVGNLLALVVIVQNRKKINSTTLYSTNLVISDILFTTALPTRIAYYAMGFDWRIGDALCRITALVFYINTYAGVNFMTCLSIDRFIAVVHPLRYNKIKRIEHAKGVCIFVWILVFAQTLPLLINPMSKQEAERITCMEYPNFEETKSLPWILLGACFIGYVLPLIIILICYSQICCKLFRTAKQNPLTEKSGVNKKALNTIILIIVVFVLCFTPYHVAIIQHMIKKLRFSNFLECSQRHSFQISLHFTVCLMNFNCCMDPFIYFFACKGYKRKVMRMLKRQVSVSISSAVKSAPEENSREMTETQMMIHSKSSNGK
# SENP7 block – blocks the human protease SENP7 | inhibition, % at 5 µM | AID 434973 | hit rate 1.5% among 330,000 | recombinant SENP7, Z-RLRGG-aminoluciferin luminescence, 40 min;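 active = inhibition above about 50% at the single test dose, limit read from the data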;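 note: plate controls were DMSO with enzyme for no effect and no enzyme buffer wells for full effect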
# SENP6 inh – SENP6 protease inhibition; Recombinant SENP6 catalytic domain, aminoluciferin luminescence; inhibition, % at 10 µM; hit rate 1.8% among 330,000; Q9GZR1;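 active = inhibition above about 50% at the single tested dose, limit read from the data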;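 note: plate controls were DMSO wells with enzyme for no effect and DMSO wells lacking enzyme for full effect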
# SENP8 block-1 – blocks human SENP8 cleavage of Nedd8 substrate; Q96LD8; recombinant SENP8, Nedd8 substrate fluorescence; inhibition, % at 20 µM; hit rate 0.64% among 360,000; AID 602440; in the data active = inhibition mostly above about 40%, no sharp cut-off; inactive = mostly below about 27%
# AHR act – activators of human aryl hydrocarbon receptor; P35869; AHR-responsive luciferase reporter cells, luminescence; activation, % at 5 µM; hit rate 2.5% among 320,000; AID 2796; in the data active = activation above about 47%;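 note: 0% = vehicle wells and 100% = reference agonist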
# SENP8 block-2 – SENP8 protease inhibition. Q96LD8. purified SENP8, Z-RLRGG-aminoluciferin cleavage, luminescence. inhibition, % at 10 µM. hit rate 1.2% among 330,000; in the data active = inhibition above about 50%
# SENP8 conf – human SENP8 inhibition, confirmed; shares compounds with SENP7 block; Recombinant SENP8, Z-RLRGG-aminoluciferin luminescence, 60 min; inhibition, % at 12.5 µM; hit rate 40% among 6,200;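 active = mean inhibition across replicates above about 50%, limit read from the data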
# SENP6 conf – human SENP6 inhibition, confirmed; shares compounds with SENP7 block; recombinant SENP6, Z-RLRGG-aminoluciferin luminescence; hit rate 58% among 6,200; inhibition, % at 12.5 µM
# SENP7 conf – confirmation of human SENP7 protease inhibitors; shares compounds with SENP7 block; recombinant SENP7, Z-RLRGG-aminoluciferin luminescence, 40 min; inhibition, % at 12.5 µM; hit rate 69% among 6,200; AID 488917
# Casp3 SENP sel – caspase-3 inhibition (SENP selectivity assay). inhibition, % at 12.5 µM. purified caspase-3, Z-DEVD-aminoluciferin luminescence, 60 min. hit rate 60% among 6,200. shares compounds with SENP7 block;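 active = mean inhibition above about 50%, limit read from the data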;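 note: plate controls were enzyme with DMSO for no effect and wells without caspase-3 for full effect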
# Target sequence (P42574 28-227 limits assumed): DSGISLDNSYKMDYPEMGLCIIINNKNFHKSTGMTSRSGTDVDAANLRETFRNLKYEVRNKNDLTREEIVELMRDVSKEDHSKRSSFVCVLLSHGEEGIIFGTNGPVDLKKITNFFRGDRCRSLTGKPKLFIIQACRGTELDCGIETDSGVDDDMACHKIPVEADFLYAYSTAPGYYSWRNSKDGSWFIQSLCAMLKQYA
# Luc interf – interferes with luciferase luminescence in SENP counter-screen. shares compounds with SENP7 block. Pre-incubated SENP8/Z-RLRGG-aminoluciferin, luciferase luminescence interference. hit rate 39% among 6,200. inhibition, % at 12.5 µM;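 active = mean inhibition above about 50% when retested at one dose, limit read from the data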;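 note: plate controls were DMSO wells with completed reaction for no effect and substrate without enzyme for full effect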
# Numbers without * were called inactive; . = no result shown; ! = not active in a repeat. Sampled rows, rich in hits. Any-hit rate of the full collection: about 5%.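 Rule for the calls, unless noted: active = mean inhibition above about 50% in the one-dose retest (limit read from the data); inactive = the rest.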
SMILES,EBI2 block,SENP7 block,SENP6 inh,SENP8 block-1,AHR act,SENP8 block-2,SENP8 conf,SENP6 conf,SENP7 conf,Casp3 SENP sel,Luc interf
O=c1c2cc(O)c(O)cc2oc2cc(O)c(C3OC(CO)C(O)C(O)C3O)c(O)c12 (configuration not stated),13,0,-19,18,1,2,.,.,.,.,.
COc1ccc(-n2ncc(C(=O)NC3CC3)c2C2CCN(C(=O)OC(C)(C)C)CC2)cc1,-2,5,-8,5,6,5,.,.,.,.,.
O=C1CC(O)(C(F)(F)F)Oc2c1ccc1ccccc21 (configuration not stated),-3,54*,82*,-270,9,77*,86*,84*,96*,81*,86*
CCOC(=O)c1ccc(Nc2nc(N)c3cc(OC)c(OC)cc3n2)cc1,-5,97*,76*,-286,-2,73*,66*,78*,95*,58*,64*
Cc1cc(C)n(-c2ccc(C(=O)Nc3sccc3C(N)=O)cc2)n1,15,63*,75*,-234,-10,37,64*,64*,82*,58*,37
CCCSc1nnc(NC(=O)c2ccco2)s1,7,-4,-23,-26,9,-13,.,.,.,.,.
Cc1ccc(-c2csc(NC(=O)COC(=O)c3cccc(S(=O)(=O)N4CCOCC4)c3)n2)cc1,.,36,51*,.,3,0,52*,51*,83*,70*,53*
Cc1nonc1C(=O)N/N=C/c1ccc(O)cc1O,1,100*,97*,-26,14,-7,98*,98*,102*,98*,97*
CC(=O)c1cccc(N=Cc2c(O)c3ccccc3oc2=O)c1,11,-19,-40,-92,-1,-32,.,.,.,.,.
CCOC(=O)C(C)On1c(-c2ccccc2)nc2ccc([N+](=O)[O-])cc21 (configuration not stated),-2,76*,84*,15,11,71*,28,25,66*,59*,61*
COc1ccc(C(=O)Oc2ccc3c(c2)OCO3)cc1OC,1,60*,58*,24,5,29,25,48,80*,66*,61*
COc1cccc(/C=N/NC(=O)N/N=C/c2cccc(OC)c2O)c1O,-4,1,50,-2,5,50*,-3,39,65*,61*,27
CC(C)CS(=O)(=O)C1=NSC2=NC(=O)/C(=C\c3ccc(OC(=O)c4ccco4)cc3)C(=N)N21,8,-5,8,5,2,-17,.,.,.,.,.
N#Cc1c(Nc2cccc(F)c2)sc2c(O)cc(=O)[nH]c12,-3,7,-18,-132,4,-4,.,.,.,.,.
CCN(CC)CCCNC(=O)c1c(O)c2c([nH]c1=O)CCCC2,-11,59*,-9,9,2,0,4,5,14,9,4
COc1ccc(C2=C(Nc3ccc(C)cc3)c3ccccc3C2=O)cc1,0,10,1,23,36,-2,.,.,.,.,.
Cc1ccc(-c2csc3ncnc(N4CCN(C(=O)c5ccco5)CC4)c23)cc1,13,-8,-17,5,-1,-2,.,.,.,.,.
N#C/C(=C\c1cccn1S(=O)(=O)c1ccccc1)S(=O)(=O)c1ccc(F)cc1,0,.,.,10,.,.,.,.,.,.,.
COc1ccc(NC(=O)CCC(=O)OCc2ccc([N+](=O)[O-])cc2)cc1,-7,-2,-11,9,-3,-15,.,.,.,.,.
Cc1ccc(C(=O)O/N=C(\N)c2ccccc2)c(Cl)c1,12,99*,99*,16,-3,97*,5,4,10,4,5
COc1cccc(NC(=O)c2ccc(NC(=O)C(C)C)cc2)c1,29,75*,73*,9,2,55*,13,56*,85*,74*,0
COc1ccc(-c2nc(N=Nc3ccc(O)cc3)n[nH]2)cc1,7,-6,-4,30,19,-11,.,.,.,.,.
COc1ccccc1NC(=S)NNC(=O)c1ccccc1Br,10,71*,75*,-13,10,46,21,16,15,6,15
COc1ccc(CC(=O)N(C)c2ccccc2)cc1S(=O)(=O)N1CCOCC1,-5,.,.,5,.,.,.,.,.,.,.
Cc1ccnc(N/C=C/C(=O)c2ccc(Br)cc2)c1,10,96*,88*,-202,.,87*,26,40,60*,54*,18
SMILES,EBI2 block,SENP7 block,SENP6 inh,SENP8 block-1,AHR act,SENP8 block-2,SENP8 conf,SENP6 conf,SENP7 conf,Casp3 SENP sel,Luc interf
Nc1cccc2nc3ccccc3cc12,7,3,-2,-377,22,0,.,.,.,.,.
Fc1ccc(-c2nc3ccncc3[nH]2)cc1,-1,8,-7,4,31,-5,.,.,.,.,.
CC(=O)Nc1ccc(NC(=O)C(F)(F)F)cc1,-2,-5,-12,9,-2,-9,.,.,.,.,.
CCOc1ccc(N2C(=O)CCC2=O)cc1,2,1,-17,27,-1,-7,.,.,.,.,.
CC(=O)Nc1ccc(/C=C2\CCc3ccccc3C2=O)cc1,-26,44,56*,10,7,34,40,46,34,20,18
N/C(=N\OC(=O)c1ccco1)c1ccc(Br)cc1,-9,76*,93*,0,1,74*,84*,83*,97*,75*,73*
O=C(NNC(=O)c1cc2ccccc2o1)c1ccncc1,-8,1,-9,-1,3,-10,.,.,.,.,.
C=CCn1c(C)cc(C(=O)CSc2nnc(NCc3ccccc3)s2)c1C,3,.,.,9,9,.,.,.,.,.,.
Oc1cccc(C=Nc2cccc3ccccc23)c1O,-3,17,54*,-314,51*,36,17,22,9,40,-6
Cc1ccc2oc(-c3ccco3)nc2c1,2,55*,66*,-186,-2,44,-14,12,76*,22,0
CC(C)(C)c1ncc(S(=O)(=O)c2ccc(C(F)(F)F)cn2)c(N)n1,12,-4,-2,17,2,4,.,.,.,.,.
CCOC(=O)C1(C)CCN1C(=O)c1ccc2ccccc2c1 (configuration not stated),-12,.,.,0,.,.,.,.,.,.,.
Cc1ccc(S(=O)(=O)Cn2nnnc2C(C(C)C)N2CCC(O)CC2)cc1 (configuration not stated),1,-4,5,8,0,-2,.,.,.,.,.
CCN(CC)S(=O)(=O)c1ccc(N=Nc2c(N)[nH]c(=O)[nH]c2=O)cc1,-2,26,52*,43*,1,20,15,11,14,37,2
